Inconclusive results are not listed. Active and inactive are the calls of the source. Rule for the calls: active = hit-call score of the fitted dose curve at least 0.9, where 1 is the maximum; inconclusive = response in the unintended direction; inactive = score below 0.9.
tested on: zebrafish Peroxisome Proliferator-activated Receptor gamma (PPARg), gene 557037; test: ATG_zfPPARg_EcoTox2: Attagene TRANS-FACTORIAL EcoTox-2 HepG2 Assay for zebrafish Peroxisome Proliferator-activated Receptor gamma (PPARg)
Method: ATG_EcoTox2 is a cell-based, multiplexed assay created by modifying the existing Attagene TRANS-FACTORIAL system to include a panel of nuclear receptors from some or all the following species: human (Homo sapiens), african clawed frog (Xenopus laevis), rainbow trout (Oncorhynchus mykiss), japanese medaka (Oryzias latipes), and zebrafish (Danio rerio). The ECOTOX2-FACTORIAL format uses HepG2, a human liver cell line, with measurements taken at 24 hours after chemical dosing in a 24-well plate. ATG_zfPPARg_EcoTox2 is one of 29 assay components calculated in the ATG_EcoTox2 assay. It is designed to make measurements of mRNA induction, a form of inducible reporter, as detected with fluorescence intensity signals by Reverse transcription polymerase chain reaction (RT-PCR) and Capillary electrophoresis technology.The assay endpoint ATG_zfPPARg_EcoTox2 was analyzed in the positive analysis fitting direction relative to DMSO as the negative control and baseline of activity. Using a type of inducible reporter, measures of mRNA for gain-of-signal activity can be used to understand the reporter gene at the transcription factor-level as they relate to the gene PPARg. Furthermore, this assay endpoint can be referred to as a primary readout, because this assay has produced multiple assay endpoints where this one serves a reporter gene function. To generalize the intended target to other relatable targets, this assay endpoint is annotated to the nuclear receptor intended target family, where the subfamily is non-steroidal.
Human liver HepG2 cells are transiently transfected with multiple reporter transcription units (MRTUs) in 6-well plates using FuGene 6 reagent (Roche; 3 ml FuGene/1 mg DNA). The MRTU constructs are regulated by a cis-regulating element (promoter). Each RTU expresses a GAL4-UAS that regulates the transcription of a nearby target reporter gene sequence. A major difference between the CIS and TRANS system is that in CIS activities of endogenous TFs are measured, whereas the TRANS assay evaluates changes in activities of exogenous, chimeric NR-Gal4 proteins. […] At the end of 24 hour incubation, total RNA was isolated using TriZol reagent (Invitrogen). The isolated RNA is then reverse-transcribed using oligo(dT) primer and Mo-MLV reverse transcriptase (Invitrogen) with DNAse I (Ambion) treatment for 30 min. The one-tenth of the produced cDNA was amplified by PCR using Taq DNA polymerase (Invitrogen) and two reporter sequence-specific primers. The PCR products were fluorescently labeled by primer extension with 6-arboxyfluorescein (6-FAM) 5'-labeled reporter sequence-specific primer (2 min at 95 C, 20 s at 68 C and 10 min at 72 C) and these products were digested with 5U of HpaI (New England Biolabs) for 2h at 37 C. The fragments were purified using Qiaquick PCR columns (Qiagen), analyzed on an ABI 3130xL genetic analyzer (Applied Biosystems) with peak positions identified by using a set of X-rhodamine (ROX)-labeled MapMarker1000 molecular weight standards (BioVentures). The raw capillary electrophoresis data was processed using Attagraph software (Attagene).

| Structure (SMILES) | outcome | AC50 |
| --- | --- | --- |
| [Cl][Sn]([c]1ccccc1)([c]1ccccc1)[c]1ccccc1 | inactive |  |
| O=S(=O)(O)C(F)(F)C(F)(F)C(F)(F)C(F)(F)C(F)(F)C(F)(F)F | inactive |  |
| CCCCOCN(C(=O)CCl)c1c(CC)cccc1CC | inactive |  |
| O=C(O)C(F)(F)C(F)(F)C(F)(F)C(F)(F)C(F)(F)C(F)(F)C(F)(F)F | inactive |  |
| O=P(Oc1ccccc1)(Oc1ccccc1)Oc1ccccc1 |  | 13.2 µM (active) |
